An excerpt weighted towards active compounds, which were near 2.2% of everything screened.
Abeta rescue: qHTS for compounds that reverse cellular toxicity of Amyloid beta (A-beta) peptide in yeast: Primary Screen. yeast expressing A-beta42, growth rescue, OD600, 48 h; response scale: 0% DMSO, 100% iron-clioquinol control. Potency, µM (top dose mostly 46.1 µM), hits mostly activators. actives 0.063% (n = 410,000). AID 1347071, 2019; further: nearly all actives have a fitted effect of over 55% in size
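Growth rescue measured by 600 nm absorbance after 48 h yeast culture at 30 C with compound. Values normalized between DMSO and an equimolar ferric chloride plus clioquinol control.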
TDP-43 yeast inh: qHTS of TDP-43 Inhibitors. TDP-43 expressing yeast growth rescue, BacTiter-Glo, 24 h. AID 652104, 2013. Potency, µM (highest dose often 46.1 µM), without a hit: at the top dose growth rescue (activation), hits mostly activators. actives 1.8% (n = 410,000); further: % of control where 0% means no effect; nearly all actives have a fitted effect of over 50% in size
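Cell-based yeast growth screen: TDP-43 expression induced in galactose, inoculum OD600=0.02 after raffinose pregrowth to mid-log. Read-out BacTiter-Glo luminescence at 24 hr, 30 deg C; inhibition of toxicity seen as signal increase.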
FUS suppressor: qHTS for Suppressors of FUS Proteinopathy: Primary screen using FUS-linked yeast assay | S. cerevisiae FUS-expressing, growth rescue, OD600, 24 h | Potency, µM (doses to about 76.6 µM), usual class: activators | actives 0.24% (n = 390,000) | AID 1347120, 2019;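 further: plate controls were DMSO vehicle for no effect and reference control for full effect; nearly all actives have a fitted effect of over 55% in size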
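FUS-expressing yeast, raffinose-pregrown, induced in 2% galactose minimal medium at OD 0.005; compounds in a dilution series, 24hr at 30C. Growth restoration read as absorbance at 600 nm. CP55940 positive control, DMSO negative.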
aSyn rescue: qHTS of alpha-syn Inhibitors; Yeast expressing alpha-synuclein, growth rescue, BacTiter-Glo, 24 h; Potency, µM (doses to about 46.1 µM), inactives show top-dose growth rescue (activation), most hits filed as activators; actives 0.14% (n = 370,000); further: % of control where 0% means no effect; nearly all actives have a fitted effect of over 65% in size
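Rescue of yeast growth: cells expressing toxic alpha-synuclein, induced in galactose at OD600 0.02, incubated with compound 24 h at 30 C. ATP luminescence quantified growth; inhibitors of toxicity appear as activators.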
Mito fusion act: qHTS Assay for Small Molecule Inhibitors of Mitochondrial Division or Activators of Mitochondrial Fusion. actives 0.23% (n = 320,000). S. cerevisiae fusion-defective mutant growth rescue, CellTiterGlo 48 h. Potency, µM (doses to about 46.1 µM), for the others: at the top dose growth rescue (activation), usual class: activators. AID 485298, 2010; further: % of control where 0% means no effect; nearly all actives have a fitted effect of over 45% in size
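Read-out: ATP-based luminescence (CellTiterGlo, 10 min ambient) reporting growth of fusion-defective ts yeast after 48 hours at 37C on glycerol/ethanol YPEG medium in the presence of compound.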
* marks the source's active call; other numbers are inactive results. The call rests on the fitted dose curve; in most records, active means well fitted curve in the direction sought with a large enough effect; inconclusive means small, poorly fitted or top-dose-only effect, or another doubt; inactive means no such curve, though single readings can be large; an effect the other way counts as inactive or inconclusive. Potency means the concentration at half of the fitted maximal effect.

Screening COc1ccc(Cl)cc1NC(=O)CC(C)c1ccccc1 (stereo not given) returned Abeta rescue inconclusive, TDP-43 yeast inh 12.6µM*, FUS suppressor inconclusive, aSyn rescue -9.5% and Mito fusion act -27.4%.
Screening c1ccc(Cn2ncc3c(Nc4ccccc4)ncnc32)cc1 returned Abeta rescue inactive, TDP-43 yeast inh 12.6µM*, FUS suppressor inactive, aSyn rescue -6.3% and Mito fusion act -14.5%.
COc1ccc(OC)c(-c2nnc(-c3ccc(C)o3)o2)c1 was read as Abeta rescue inactive, TDP-43 yeast inh 12.6µM*, FUS suppressor inactive, aSyn rescue 1.8% and Mito fusion act 3.2%.
Screening CSc1nnc2ccc(-c3ccccn3)nn12 returned Abeta rescue inactive, TDP-43 yeast inh 17.2%, FUS suppressor inactive, aSyn rescue -5.1% and Mito fusion act -8.5%.
O=C(/C=C/c1cccc(Cl)c1)Nn1c(-c2cccs2)nc2ccccc2c1=O was read as Abeta rescue inactive, TDP-43 yeast inh 10µM*, FUS suppressor inactive, aSyn rescue -29.8% and Mito fusion act 15.8µM*.
For O=C(CSc1nc2ccccc2o1)Nc1nc2ccccc2s1 the results were Abeta rescue inactive, TDP-43 yeast inh 11.4%, FUS suppressor inactive, aSyn rescue 9.6% and Mito fusion act -0.7%.
For O=C(CSc1nc2scc(-c3ccco3)c2c(=O)n1-c1ccccc1)N1CCOCC1 the results were Abeta rescue inactive, TDP-43 yeast inh -8.4%, FUS suppressor inactive, aSyn rescue -0.1% and Mito fusion act 8.1%.
`COc1ccc(N2CCN(CCCNC(=O)Cc3ccc(C(F)(F)F)cc3)CC2)cc1` gave FUS suppressor inactive.
N=C1SCC(=O)N1c1ncc(Cc2ccc(F)cc2)s1 was read as Abeta rescue inconclusive, TDP-43 yeast inh 10µM*, FUS suppressor inactive, aSyn rescue 10.0% and Mito fusion act 5.4%.
COc1ccc(S(=O)(=O)Nc2ccc3c(c2)C(=O)N([C@H](C)CO)C[C@H](C)[C@@H](CN(C)C(=O)Nc2ccc(C(F)(F)F)cc2)OCCCC[C@H](C)O3)cc1 was read as Abeta rescue inactive, TDP-43 yeast inh 20.1%, FUS suppressor inconclusive and aSyn rescue inconclusive.
For COc1ccc(C2C(C(=O)N3CCC(C)CC3)CC(=O)N2c2ccc(OC)cc2)cc1 (stereo not given) the results were FUS suppressor inactive.
`O=C(CSc1nc2ccccc2o1)Nc1nc(-c2ccccc2)cs1` gave Abeta rescue inactive, TDP-43 yeast inh 0.4%, FUS suppressor inactive, aSyn rescue -1.0% and Mito fusion act 15.8µM*.
`CCCCS/C(N)=N/N=C/c1ccccc1O` gave Abeta rescue inactive, TDP-43 yeast inh 11.2µM*, FUS suppressor inactive, aSyn rescue -3.1% and Mito fusion act 2.7%.
`COC[C@H]1CCCN1c1cccc2c1S(=O)(=O)N(C1CC1)CC[C@@H](C)O2` gave FUS suppressor inactive.
Screening CCN(CC)c1nc2c(S(=O)(=O)c3ccccc3)nnn2c2ccc(Cl)cc12 returned Abeta rescue inactive, TDP-43 yeast inh 12.6µM* and FUS suppressor inconclusive.
Screening CCC(C)(C)n1nnnc1C(c1cc2cccc(C)c2[nH]c1=O)N1CCCC1 (stereo not given) returned Abeta rescue inactive, TDP-43 yeast inh -12.6%, FUS suppressor 31.6µM*, aSyn rescue 3.9% and Mito fusion act -2.2%.
For COc1ccc(C(=O)N2CCCc3ccccc32)cc1 the results were Abeta rescue inactive, TDP-43 yeast inh 17.5%, FUS suppressor inactive, aSyn rescue 4.0% and Mito fusion act -2.7%.
`CCOC(=O)NC[C@@]1(C(=O)OC)CC(=O)N(C)[C@@H]1c1ccccc1` gave FUS suppressor inactive.
`COc1cccc(N2CC(NC(=O)COc3ccc4ccccc4c3)CC2=O)c1` (stereo not given) gave Abeta rescue inconclusive, TDP-43 yeast inh 14.1µM* and FUS suppressor inactive.
O=[N+]([O-])c1ccc(/C=N/Nc2nc(N3CCCCCC3)nc(N3CCCCCC3)n2)o1 was read as Abeta rescue inactive, TDP-43 yeast inh 22.4µM*, FUS suppressor inconclusive, aSyn rescue 0.5% and Mito fusion act inconclusive.

Compound activity as filed in PubChem BioAssay.
